USP2a inh = inhibitors of human ubiquitin-specific protease USP2a; USP2 core, Ub-CHOP2 coupled fluorogenic reporter, 485/531; Potency, µM (titrated, usually from 38.3 µM), usual class: inhibitors; 0.01% of 330,000 active
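Cell-free coupled assay: 10nM USP2 core preincubated 30min RT with compound in Tris-HCl pH 8.0/CaCl2/CHAPS buffer, then 25nM Ub-CHOP2 and 25nM reporter substrate; fluorescence (Ex 485/Em 531) read after 60min RT, normalized to NEM inhibition, concentration-response curves fitted.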
PLK1 PBD block = blocks phosphopeptide binding to human PLK1 polo-box domain; P53350; Plk1 PBD binding of FITC phosphopeptide, fluorescence polarization; Potency, µM, actives largely listed as inhibitors; 2.8% of 360,000 active; AID 720504; further: series mostly up to about 57 µM; nearly all actives have a fitted effect of over 65% in size
PI5P4Ka inh = PI5P4K alpha (human) kinase inhibition; P48426; PI5P4Kalpha enzyme, ADP-Glo luminescence, 60 min; stronger effect = lower value; max response, %; 1.2% of 330,000 active; AID 652105; active means max response of -50% or lower; inconclusive means between -30% and -50%; inactive means -30% or higher; further: value at the top dose of about 77 µM
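ADP-Glo luminescence end-point after a 60 min room-temperature kinase reaction. PI5P4Kalpha and substrate in HEPES pH 7.4 buffer with EGTA, 0.1% CHAPS and 5% DMSO; ATP at 5 microM final.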
WRN helicase inh = WRN helicase (human) inhibition; WRN helicase unwinding, fluorescent forked duplex, kinetic; Potency, µM (titrated, usually from 114 µM), actives largely listed as inhibitors; 0.46% of 360,000 active; AID 651768; further: nearly all actives have a fitted effect of over 55% in size
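Fluorescence dequenching readout, ex 525 nm/em 598 nm, kinetic mode: forked duplex DNA (100 nM final) with adjacent fluorophore and quencher unwound by WRN (20 nM final) with 2 mM ATP. Compound preincubation 15 min, room temperature.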
USP1 inh = inhibitors of human USP1/UAF1 deubiquitinase; O94782; recombinant USP1/UAF1, Ub-Rhodamine cleavage fluorescence; Potency, µM (series often up to 57.1 µM), actives largely listed as inhibitors; 0.23% of 390,000 active; AID 743255; further: nearly all actives have a fitted effect of over 60% in size
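USP1/UAF1 complex (1 nM) preincubated 15 min at room temperature with compound, then Ub-Rho substrate (150 nM final) added. Kinetic fluorescence at 480/540 nm over 6 reads at 60 s intervals; 50 mM HEPES pH 7.8, 0.5 mM EDTA, 0.1 mg/ml BSA, 1 mM TCEP, 0.01% Tween-20.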
ADP-Glo interf = interferes with ADP-Glo detection without enzyme present. shares compounds with PI5P4Ka inh. ADP-Glo detection counter-screen, luciferase luminescence, no enzyme. Potency, µM (top dose mostly 76.9 µM), hits mostly inhibitors. 1,100 tested, under 10 active. AID 743285
Hits are given with their value; - = inactive; ? = inconclusive; . = not tested or not shown; [ ] = remark or other dose. In the library only some 3.3% were active in any assay of this set; here they are far more common. Unless noted, the call rests on the fitted dose curve; in most records, active means well fitted curve in the direction sought with a large enough effect; inconclusive means small, poorly fitted or top-dose-only effect, or another doubt; inactive means no such curve, though single readings can be large; an effect the other way counts as inactive or inconclusive.

SMILES	USP2a inh	PLK1 PBD block	PI5P4Ka inh	WRN helicase inh	USP1 inh	ADP-Glo interf
CCOC(=O)c1cc(-c2ccccc2)n(CCC(=O)Nc2ccc(C(F)(F)F)cc2)c1C	.	.	.	.	-	.
Cc1oc2ccc(OCc3c(F)cccc3Cl)cc2c1C(=O)O	-	-	-54.6	-	-	-
Cc1cnc(C(=O)OCc2nc3ccsc3c(=O)[nH]2)cn1	-	-	-65.0	50.1µM	-	-
O=C1COc2ccc(S(=O)(=O)NCCc3ccccc3)cc2N1	-	-	-50.8	-	-	-
Cc1nn(C(=O)c2ccc(Br)cc2)c(C)c1S(=O)(=O)N1CCOCC1	.	.	.	.	-	.
Cc1ccc(/C=C(\C#N)C(=O)Nc2cccc(Br)c2)o1	.	.	.	.	-	.
CCc1ccc(C2NC(C(=O)O)CS2)cc1 (stereo unspecified)	-	.	.	.	.	.
CNC(=S)N(Cc1cccs1)Cc1cc2cc(OC)ccc2[nH]c1=O	-	-	-50.8	?	-	-
Cc1cccc(NC(=O)CNC(=O)c2sc3ccccc3c2Cl)n1	-	-	-51.2	-	-	-
Cc1ccc(S(=O)(=O)N(Cc2cccnc2)Cc2cc3ccccc3[nH]c2=O)cc1	-	-	-	-	-	.
COc1cccc(CNC(=O)Cc2ccc(NC(=O)N3CCSc4ncccc43)cc2)c1OC	.	.	.	.	-	.
COc1ccc(Nc2ccccc2C(=O)O)cc1	-	-	-63.5	-	-	-
COc1cccc(NC(=S)N(CCN(C)C)C(C)c2ccco2)c1 (stereo unspecified)	-	-	-	-	-	.
O=C(Nc1ccccc1)N1CCCC2CCCCC21 (stereo unspecified)	-	-	-	-	-	.
N#CCCn1cc(C(CC(=O)c2ccc(Br)cc2)C(=O)O)c2ccccc21 (stereo unspecified)	-	-	-	-	-	.
Cc1ccc(C(=O)Nc2c(C(=O)Nc3ccc(C)c(C)c3)sc3nc(C)cc(C)c23)cc1	.	.	.	.	-	.
O=C(NCCc1ccccc1)c1ccc(CSc2nc3ccncc3n2Cc2ccccc2)cc1	.	.	.	.	-	.
NC(=O)c1c(NC(=O)c2cc3ccccc3o2)sc2c1CCC2	-	?	-55.9	-	-	-
CNC(=O)C1CCC(Cn2c(=O)c3sccc3n(Cc3ccccc3)c2=O)CC1 (stereo unspecified)	.	.	.	.	-	.
Cc1sc2ncnc(NC(C)C(=O)O)c2c1C (stereo unspecified)	-	-	.	-	-	-
O=C(c1ccco1)N(CCC(c1ccccc1)c1ccco1)Cc1ccccc1 (stereo unspecified)	-	?	-59.7	?	-	-
COc1ccc(-c2cnnc(N/N=C/c3ccc(OC)c(OC)c3)n2)cc1	-	-	-	-	-	.
COc1ccc(C2=CC3=C(Br)C(=O)C(C)(OC(=O)c4cccs4)C(=O)C3=CO2)cc1 (stereo unspecified)	.	8.44µM	-70.5	?	35.5µM	-
Cc1ccc2nc(NC(=O)C3CCN(S(=O)(=O)c4cc([N+](=O)[O-])ccc4Cl)CC3)sc2c1	-	-	-52.5	?	-	-
COc1ccc(NC(=O)CSc2sc3c(O)cc(=O)[nH]c3c2C#N)c(OC)c1	-	?	-64.6	?	-	-
SMILES	USP2a inh	PLK1 PBD block	PI5P4Ka inh	WRN helicase inh	USP1 inh	ADP-Glo interf
CCCCN(CC)C(=O)CCCn1c(=O)c2cccn2c2ccccc21	.	.	.	.	-	.
Nc1sc2c(c1C(=O)c1ccccc1)CCCC2	-	21.2µM	-50.6	-	-	-
O=C(c1ccc2nc(-c3ccco3)c(-c3ccco3)nc2c1)N1CCN(c2ncccn2)CC1	-	-	-53.5	44.7µM	-	-
COc1cc(C2NC(=O)N(C)C3=C2C(=O)N(c2ccccc2)C3)ccc1O (stereo unspecified)	.	.	.	.	-	.
CCN(Cc1ccccc1)C(=O)CCS(=O)(=O)c1cc2c(cc1Cl)NC(=O)CO2	-	-	-	-	-	.
COc1cc(/C=C2/C(=O)ON=C2c2ccccc2)ccc1O	-	?	?	?	-	.
CCN(C(=O)Cn1ncc2c(=O)oc3ccc(C)cc3c21)c1cc(OC)ccc1OC	.	.	.	.	-	.
CC1=NN(c2nc(-c3ccc(Cl)cc3)cs2)C(=O)C1	-	?	-66.7	?	-	-
NC(=O)c1c(NC(=O)C2c3ccccc3Oc3ccccc32)sc2c1CCCCC2	-	?	-54.2	-[11.6 µM]	-	-
Cc1ccc(Nc2nc(C)c3c(n2)CC(C)CC3=O)c(C)c1 (stereo unspecified)	-	-	-	-	-	-
CCc1ccc(CNC(=O)C2CCCN(c3nn4cc(-c5ccc(F)cc5)nc4s3)C2)cc1 (stereo unspecified)	.	.	.	.	-	.
Cc1csc(NC(=O)CSc2sc3c(O)cc(=O)[nH]c3c2C#N)n1	-	?	-80.8	39.8µM	?	-
CC(=O)Nc1cc(NC(C)=O)cc(C(=O)N2CCCC3CCCCC32)c1 (stereo unspecified)	-	-	-65.2	?	-	-
CCCCN(Cc1ccccc1)S(=O)(=O)c1ccc2c(c1)CC(C)N2C(=O)CC (stereo unspecified)	.	.	.	.	-	.
CCOc1ccc(CCNS(=O)(=O)c2ccc3c(c2)NC(=O)CO3)cc1OCC	-	-	-	-	-	.
Cc1ccc(-c2csc(N3CCN(c4cc5c(cc4Cl)nc(-c4ccncc4)n5CCN4CCCCC4)CC3)n2)cc1	-	?	-64.0	-	-	-
Cc1cc(Cl)ccc1OCCCC(=O)N1CCOCC1	-	-	-	-	-	.
Cc1csc(NC(=O)CSc2nc3[nH]ncc3c(=O)[nH]2)n1	-	21.2µM	.	-	-	-
CCN1CCN(CC(O)COc2ccc3c(c2)CCC3)CC1 (stereo unspecified)	-	-	-	-	-	.
COc1cccc(CCNC(=O)CCc2nnc(-c3ccc4c(c3)OCO4)o2)c1	-	-	-	-	-	.
O=c1ccc2cc(S(=O)(=O)N3CCOCC3)ccc2o1	-	-	-	-	-	.
O=C(Nc1ccc2nc(-c3ccco3)c(-c3ccco3)nc2c1)N1CCN(c2ccccn2)CC1	?	5.32µM	-91.0	17.8µM	-	-
CCc1nnc(NC(=O)CSc2sc3c(O)cc(=O)[nH]c3c2C#N)s1	-	29.9µM	-84.4	12.6µM	-	-
Cc1cccc(Nc2nc(NCc3ccco3)c3ccccc3n2)c1	?	-	.	?	-	-
CCOc1ccc(OCC)c(NC(=O)C2CCN(S(=O)(=O)c3ccc(Br)s3)CC2)c1	.	.	.	.	-	.
Cc1nc2ccc(NC3=NCCCCC3)cc2s1	-	29.9µM	-54.6	-	-	-
COc1ccccc1NC(=O)CSc1sc2c(O)cc(=O)[nH]c2c1C#N	-	?	-66.5	50.1µM	-	-
CCc1nn2c(=O)cc(COC(=O)c3ccccc3NC(=O)c3ccc(C(C)(C)C)cc3)nc2s1	.	.	.	.	-	.
Cc1c(CC(=O)O)c(=O)oc2c(C)c3occ(-c4ccc(Br)cc4)c3cc12	-	29.9µM	-50.7	-[11.6 µM]	?	-
